High-throughput results from PubChem BioAssay.
Sampled rows, rich in hits. Any-hit rate of the full collection: about 1.2%.
RPL19A TOR yeast: modulators of TOR pathway RPL19A-GFP in S. cerevisiae. S. cerevisiae RPL19A-GFP strain, flow cytometry, 3 h; hits give low values. percent response vs DMSO, % at 10 µM. hit rate 0.3% among 330,000;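 active means percent response vs DMSO below 50%; inconclusive means fewer than 70 events counted for the yeast strain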;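 further: median channel GFP fluorescence of the barcoded RPL19A-GFP strain; lower means less RPL19A-GFP as with rapamycin TOR inhibition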
MEP2 TOR yeast: alters MEP2-GFP fluorescence in TOR pathway yeast screen. S. cerevisiae MEP2-GFP strain, flow cytometry GFP, 3 h; 100% = DMSO control level. GFP response vs DMSO, % at 10 µM. hit rate 0.51% among 330,000. AID 2016;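 active means GFP response versus DMSO above a set limit, roughly screen mean plus 3 SD, cut at about 180% in these data; inconclusive means fewer than 70 cells counted for a yeast strain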;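 further: median GFP fluorescence of the barcode-gated MEP2-GFP cells per well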
AGP1-GFP MLPCN: yeast TOR pathway AGP1-GFP modulation | GFP response vs DMSO, % at 10 µM | S. cerevisiae AGP1-GFP multiplex flow cytometry, 3 h; GFP as percent of DMSO wells | hit rate 0.02% among 320,000;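 active means GFP response relative to DMSO above a set limit, near screen average plus 3 SD, cut at about 150% in these data; inconclusive means fewer than 70 cells counted for the yeast strain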;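 further: median GFP channel fluorescence of the gated AGP1 strain per well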
LAP4 TOR yeast: yeast TOR pathway LAP4-GFP modulation; S. cerevisiae LAP4-GFP multiplex, flow cytometry GFP, 3 h; median GFP as percent of DMSO wells; GFP response vs DMSO, % at 10 µM; hit rate 0.34% among 320,000; AID 2023;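 active means GFP response vs DMSO above a set limit, about the screen mean plus 3 SD, cut at about 150% in these data; inconclusive means under 70 cell events counted for the yeast strain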
CIT2-GFP yeast: alters CIT2-GFP fluorescence in TOR pathway yeast screen. S. cerevisiae CIT2-GFP strain, flow cytometry, 3 h; 100 means same as DMSO wells. GFP response vs DMSO, % at 10 µM. hit rate 0.065% among 320,000. AID 2029;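 active means GFP response relative to DMSO above a set limit, near the screen mean plus 3 SD, cut at about 150% in these data; inconclusive means Fewer than 70 cells measured for a yeast strain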;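 further: ratio of well median GFP fluorescence to mean of DMSO wells on the plate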
DSG3 Ab inh: blocks pemphigus antibody binding to human desmoglein-3. P32926. DSG3-coupled beads, scFv-anti-DSG3-GFP binding, flow cytometry; hits give low values. binding (percent of control), % at 10 µM. hit rate 0.48% among 310,000. AID 588358;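 active means binding more than 3 SD below its plate's average and above zero; inconclusive means below that plate limit but binding exactly zero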;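 further: hits lower antibody fragment binding to DSG3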
A number is an active result; . = inactive; ? = inconclusive; / = no result given; [ ] = another dose, or the depositor's remark.

SMILES | RPL19A TOR yeast | MEP2 TOR yeast | AGP1-GFP MLPCN | LAP4 TOR yeast | CIT2-GFP yeast | DSG3 Ab inh
Cc1ccc(N(C(=O)CNC(=O)c2ccco2)C(C(=O)NC2CCCC2)c2cccnc2)cc1C (configuration not stated) | . | 194.8 | . | 185.9 | . | .
O=C(NC(=S)Nc1ccc2nc[nH]c2c1)c1ccccc1 | . | . | . | . | 168[may fluoresce green] | .
CC(C)(C)SCCNC(=O)CN(c1ccc(F)cc1)S(C)(=O)=O | . | . | . | . | . | .
CCCNc1c(NC(=O)C2CCC(C)CC2)c(=O)oc2ccccc12 (configuration not stated) | . | . | . | . | . | .
COc1cccc(CCC(=O)Nc2cccc(S(=O)(=O)N3CCCC3)c2)c1OC | . | . | . | . | . | .
CCC(C(=O)N1CCN(Cc2ccc3c(c2)OCO3)CC1)n1nnc2ccccc2c1=O (configuration not stated) | / | / | / | / | / | .
CCOC(=O)c1cc2c(=O)n3cccc(C)c3nc2n(CCCOC)c1=NC(=O)c1cccnc1 | . | . | . | . | . | .
CN1c2ccccc2N(C)C1(C)c1ccccc1 | 39[may fluoresce violet] | 186[may fluoresce violet] | . | . | ? | .
Cc1ccc(N(C(=O)CCCC(=O)Nc2ccccn2)C(C(=O)NC2CCCC2)c2ccc(O)cc2)cc1C (configuration not stated) | . | 238.2 | . | . | . | .
CCOC(=O)c1c(C)nc2sc(C(=O)Nc3ccccc3)c(N)c2c1-c1ccc(OC)cc1 | . | . | . | . | . | 87.8
CCOc1ccc(NC(=O)C2CCCN(c3c(CC)c(C)nc4ncnn34)C2)cc1 (configuration not stated) | . | 214[may fluoresce violet] | . | . | ? | .
NS(=O)(=O)c1ccc(-c2ccc(/C=C3\SC(=S)N(C4CCS(=O)(=O)C4)C3=O)o2)cc1 (configuration not stated) | . | . | . | . | . | 77
OCC1(Cc2ccccc2)CCCN(Cc2ccc(-c3ccco3)cc2)C1 (configuration not stated) | 36[may fluoresce violet] | 328[may fluoresce violet] | . | . | ? | .
COc1cccc(C(=O)Nc2ccc3nc(N4CCN(c5ncccn5)CC4)cc(C)c3c2)c1OC | 18[may fluoresce violet] | 272[may fluoresce violet] | ? | . | ? | /
COc1ccc(CCNC(=S)N2CCN(S(=O)(=O)c3ccc(C)cc3)CC2)cc1 | . | . | . | . | . | .
N#Cc1ccccc1Cn1cc(/C=C/[N+](=O)[O-])c2ccccc21 | . | . | . | 156 | . | .
CC(=O)c1ccc(N2CCN(S(=O)(=O)c3ccc4c(c3)CC(C)N4C(C)=O)CC2)cc1 (configuration not stated) | 37.5 | . | . | . | . | .
Cc1ccc(NC(=O)COC(=O)c2ccc(NC(=O)CC#N)cc2)cc1S(=O)(=O)N1CCOCC1 | . | . | . | . | . | .
CCOC(=O)c1sc2nc(CC(C)C)c3c(c2c1N)CCC3 | . | . | . | . | . | -12
COC(=O)c1[nH]c2ccc(Br)cc2c1NC(=O)CN1CCN(C2CCCCC2)CC1 | 17[may fluoresce violet] | 281[may fluoresce violet] | . | . | ? | .
O=C(NCc1ccc(Cl)cc1)c1ccncc1 | . | . | . | . | . | 83
O=C(Nc1cccnc1)c1c(O)c2cccc3c2n(c1=O)CC3 | 49[may fluoresce violet] | . | ? | . | ? | .
Cc1ccc(C)c(OCc2cc(C(=O)NC(C)c3cnn(C)c3)no2)c1 (configuration not stated) | 25[may fluoresce violet] | . | ? | . | ? | .
CCc1cc(=O)oc2c3c(cc(OCC(=O)N[C@H](C(=O)O)[C@H](C)CC)c12)OC(C)(C)CC3 | . | . | . | . | . | .
COc1cccc(NC(=O)/C=C/c2ccc([N+](=O)[O-])cc2)c1 | . | 193.1 | . | . | . | .
SMILES | RPL19A TOR yeast | MEP2 TOR yeast | AGP1-GFP MLPCN | LAP4 TOR yeast | CIT2-GFP yeast | DSG3 Ab inh
Cc1ccc(C(=O)Nc2ccccc2)cc1S(=O)(=O)N1CCN(C)CC1 | . | . | . | . | . | .
CC(C)C1N=C2c3ccccc3N=C(SCc3cc(=O)n4cc(Cl)ccc4n3)N2C1=O (configuration not stated) | . | . | . | . | . | 78
O=[N+]([O-])c1ccc(O)c(NC(=S)Nc2ccccc2)c1 | . | 313[may fluoresce violet] | . | . | ? | /
COc1ccccc1NC(=O)Cn1nnc(-c2ccccc2NC(=O)c2ccco2)n1 | . | 195.0 | . | . | . | .
COc1cccc(-c2ncc3ccccc3c2COC(=O)c2ccc(Br)cc2)c1 | . | . | . | . | . | .
Cc1ccc2c(c1)N(CC(=O)NCCCN1CCOCC1)C(=O)C(C(C)C)O2 (configuration not stated) | . | . | . | . | . | .
CCCN1C(C)C(C(=O)OCC)=CN(Cc2ccc(Br)cc2)S1(=O)=O (configuration not stated) | / | / | / | / | / | .
Cc1cccc(NC(=O)COC(=O)C2C3CC4OC(=O)C2C4C3)c1C (configuration not stated) | . | . | . | . | . | 57.0
CCOc1ccccc1C(=O)Nc1ccc2nc(N3CCN(c4ncccn4)CC3)cc(C)c2c1 | . | . | . | . | . | /
Cc1nc(SC(C)C(=O)Nc2c(C)n(C)n(-c3ccccc3)c2=O)nc(C)c1C (configuration not stated) | . | . | . | . | . | .
O=C(CN1C(=O)/C(=C2/SC(=S)N(CCS(=O)(=O)O)C2=O)c2ccccc21)Nc1cccc(C(F)(F)F)c1 | . | . | . | . | . | 82
OCC(O)C1OC(c2ccccc2)OC(CO)C1O (configuration not stated) | / | / | / | / | / | .
CCCCOc1cccc(/C=C(\C#N)C(=O)NC2CC2)c1 | . | . | . | 174.8 | . | /
COc1ccc(N2CCN(S(=O)(=O)CCNC(=O)c3cc(=O)c4ccccc4o3)CC2)cc1 | . | . | . | . | . | -12.3
CC1CCCC(NC(=O)COC(=O)CCC2CCCC2)C1C (configuration not stated) | . | . | . | . | . | 45
CCN(CC)Cc1c(O)ccc2c(=O)c(-c3ccc4c(c3)OCCO4)coc12 | 38[may fluoresce violet] | 182[may fluoresce violet] | / | . | ? | .
COc1ccccc1CNC(=O)C1CCC(CNS(=O)(=O)c2ccccc2)CC1 (configuration not stated) | . | . | . | . | . | .
CC1=C(C(=O)NCc2ccccc2)C(c2cccnc2)n2ncnc2N1 (configuration not stated) | . | . | . | . | . | .
CCOC(=O)Cc1csc(NC(=O)CN2CCN(c3ccccc3)CC2)n1 | . | . | . | . | . | .
CC(C)c1ccccc1NC(=O)CN1C(=O)c2ccccc2C1=O | . | . | . | . | . | .
Cc1cc(C(=O)NCC(=O)OCC(=O)NCC2CCCO2)ccc1[N+](=O)[O-] (configuration not stated) | . | . | . | . | . | 50
N#CC1=C(N)OC2=C(CC/C2=C\c2ccccc2Cl)C1c1ccccc1Cl (configuration not stated) | . | . | . | . | . | .
NNc1ccc([N+](=O)[O-])c2[nH][nH]c(=O)c12 | / | / | / | / | / | 83
